In PubChem BioAssay:
Activity calls are given as the source filed them.

Test system: XIP peptide (Xip251-270) binding
Experiment: small-molecule binders of XIP peptide, primary screen, biochemical, small-molecule microarray, fluorescence 635/667 nm, 0.1 µg/mL protein (AID 1182)
Details: fluorescent protein binding, 635 nm, higher = more signal, called active from +8 up or from −8 down

Composite z-score, inactive:
COc1cccc([C@@H]2Oc3ccc(Br)cc3C(=O)[C@H]2O)c1 2.46
CO[C@@H]1COC(=O)CC=C[C@@H](C)[C@@H]2C=C[C@@H](O)[C@@H](COC(=O)CC=C[C@H]1C)O2 0.794
O=C1C2=CC[C@H]3C(=O)N(Cc4ccc5c(c4)OCO5)C(=O)[C@H]3[C@H]2[C@H](O)[C@@H]2O[C@H]12 0.225
CCOC(=O)[C@H](Cc1ccccc1)NC(=O)CCC1CC(OC(=O)NCc2ccc3c(c2)OCO3)CC2(CCCC(COC(=O)NCc3cccc(C(F)(F)F)c3)O2)O1 (stereo partly specified) 0.19
CO[C@@H]1COC(=O)CCC[C@@H](C)[C@H](OC)COC(=O)CCC[C@H]1C -0.201
C[C@@H]1C=CCC(=O)OC[C@H](C)C(=O)OC[C@H]2O[C@H]1C=C[C@H]2O 0.0137
CC(C)CON=C1[C@H]2CCn3c(=O)n(-c4ccccc4)c(=O)n3[C@H]2[C@H](O)[C@@H]2O[C@H]12 0.142
O=C1[C@H]2[C@H]3[C@H](O)[C@H](O)CC(=NO[C@@H]4O[C@H](CO)[C@@H](O)[C@H](O)[C@H]4O)[C@H]3CC[C@H]2C(=O)N1Cc1ccccc1 -0.175
CCN1C(=O)[C@H]2[C@H]3[C@H](O)[C@H](O)CC(=NOCC=C(C)CCC=C(C)C)[C@H]3CC[C@H]2C1=O 1.09
CC(CCC(=O)OC[C@H]1O[C@H](C#Cc2ccccc2)C=C[C@@H]1Oc1ccc(C)cc1)=NOC[C@@H](O)COCc1ccco1 -0.729
CCN1C(=O)[C@H]2[C@H]3[C@H](O)[C@H](O)CC(=NO[C@@H]4O[C@H](CO)[C@@H](O)[C@H](O)[C@H]4O)[C@@H]3CC[C@H]2C1=O -0.232
CC(CCC(=O)OC[C@H]1O[C@H](C#Cc2ccccc2)C=C[C@@H]1Oc1ccc(C)cc1)=NOC[C@@H](O)[C@H]1O[C@@H]2OC(C)(C)O[C@@H]2[C@H]1O 0.0901
CC(C)(C)N1C(=O)[C@H]2[C@H]3[C@H](O)[C@H](O)CC(=NOCc4ccccc4)[C@@H]3CC[C@H]2C1=O 0.691
COC(=O)CC=C[C@@H](C)[C@@H](C=NO[C@@H](C)c1cc(-c2c(C)cc(C)cc2C)no1)OC 0.0164
CCOC(=O)[C@H](CC(C)C)NC(=O)CCC1CC(OC(=O)NCc2cccc3ccccc23)CC2(CCCC(COC(=O)NCCN3CCOCC3)O2)O1 (stereo partly specified) 0.0634
CCN1C(=O)[C@H]2[C@H]3[C@H](O)C=CC(=O)[C@@H]3CC[C@H]2C1=O -0.638
O=C(NN=C1C[C@@H](O)[C@@H](O)[C@@H]2[C@@H]3C(=O)N(c4ccc(F)cc4F)C(=O)[C@@H]3CC[C@@H]12)OCc1ccccc1 -0.269
C[C@@H]1CC[C@H]2C(=O)O[C@H](COc3ccc(C(C)(C)C)cc3)CN2[C@H]1c1ccc(Br)cc1 -0.418
CCOC(=O)[C@H](Cc1ccccc1)NC(=O)CCC1CC(OC(=O)NCc2ccc3c(c2)OCO3)CC2(CCCC(COC(=O)NCC(c3ccccc3)c3ccccc3)O2)O1 (stereo partly specified) 0.48
C#CCCCON=C1C[C@@H](O)[C@@H](O)[C@@H]2[C@@H]3C(=O)N(c4cccc(Oc5ccccc5)c4)C(=O)[C@@H]3CC[C@@H]12 -0.0382
COC(=O)[C@H](C)NC(=O)CCC1CC(OC(=O)NCc2cccc3ccccc23)CC2(CCCC(COC(=O)NCC3CCCCC3)O2)O1 (stereo partly specified) 0.0034
CC(CCN1CCc2nc(-c3ccccc3)c(-c3ccccc3)cc2C1)=NOC(C)CN1CCCCc2nc(C)c(C)cc21 (stereo unspecified) 0.685
COC(=O)[C@H](C)NC(=O)[C@@H](C)CO 0.316
COC(=O)[C@@H]1CC[C@H](C)[C@@H](c2ccc(C)cc2)N1C(=O)c1ccc(C=NOC(C)CN2CCCCc3nc(C)c(C)cc32)cc1 (stereo partly specified) -0.206
O=C1[C@H]2[C@H]3[C@H](O)[C@H](O)CC(=NOCc4ccccc4)[C@H]3CC[C@H]2C(=O)N1c1cccc(Oc2ccccc2)c1 0.297
CCOC(=O)NN=C1C[C@@H](O)[C@@H](O)[C@@H]2[C@@H]3C(=O)N(C4CCCCC4)C(=O)[C@@H]3CC[C@@H]12 0.311
CCOC(=O)CCN1C(=O)[C@H]2[C@H]3[C@H](O)[C@H](O)CC(=O)[C@H]3CC[C@H]2C1=O -0.245
O=C1[C@H]2[C@H]3[C@H](O)[C@H](O)CC(=NO[C@@H]4O[C@H](CO)[C@@H](O)[C@H](O)[C@H]4O)[C@@H]3CC[C@H]2C(=O)N1Cc1ccccc1 0.0711
CC(CCC(=O)OC[C@H]1O[C@H](C#Cc2ccccc2)C=C[C@@H]1Oc1ccc(C)cc1)=NO[C@@H](C)c1cn([C@H](CO)Cc2ccccc2)nn1 0.692
CCOC(=O)CCN1C(=O)[C@H]2[C@H]3[C@H](O)[C@H](O)CC(=NOC[C@@H](O)COCc4ccco4)[C@H]3CC[C@H]2C1=O 0.378
C=CC[C@@H]1C=C[C@H](ON=Cc2ccc(C(=O)N3[C@H](c4ccc(C)cc4)[C@@H](C)CC[C@H]3C(=O)OC)cc2)[C@@H](CO)O1 -0.27
Cc1cc2c(nc1C)CCCN2CC(O)CN1CCN(C)CC1 (stereo unspecified) 1.11
CCN1C(=O)[C@H]2[C@H]3[C@H](O)[C@H](O)CC(=NOC[C@@H](C)[C@H](OCc4ccccc4)C(C)C)[C@@H]3CC[C@H]2C1=O 0.185
COc1ccc(-c2ccc3c(n2)CCCN3CC(O)CN2CCCc3nc(C)c(C)cc32)cc1 (stereo unspecified) 2.32
CO[C@H]1COC(=O)[C@H](C)NC(=O)[C@@H](C)COC(=O)CC=C[C@@H]1C 0.166
O=C1[C@H]2[C@H]3[C@H](O)[C@H](O)CC(=NOCc4ccccc4)[C@@H]3CC[C@H]2C(=O)N1Cc1ccccc1 -0.22
